Inconclusive results are not listed. Activity calls are given as the source filed them. Calls come from the whole dose curve; as a rule, active = well fitted cell-killing curve with a large enough effect; inconclusive = small, poorly fitted or top-dose-only effect, or effect the other way; inactive = no such curve, though single readings can be large or run the other way.
Test: Quantitative High-Throughput drug screen in 47 multiple myeloma cell lines against the NCATS MIPE library collection: SKMM1_PLB cell viability assay (AID 1919863); note: nearly all actives have a fitted effect of over 35% in size; for viability: series mostly up to about 46 µM
Conditions: SKMM1 myeloma viability, CellTiter-Glo ATP, 48 h; viability: active compounds read low
Summary of the method: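 Readout: median RLU from CellTiter-Glo after 5 min at room temperature. Preceding step was 48 h drug treatment of 500 cells/well at 37 °C, 5% CO2, with DMSO-only and media-only control wells.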
Potency is the fitted concentration of half-maximal effect.

Compound | viability | Potency
CC(=Cc1csc(C)n1)[C@@H]1C[C@H]2O[C@]2(C)CCC[C@H](C)[C@@H](O)[C@@H](C)C(=O)C(C)(C)[C@@H](O)CC(=O)O1 | 69.9% (inactive) | 
O=c1cccc2n1CC1CNC[C@H]2C1 | 142% (inactive) | 
Cc1c(N)nc([C@H](CC(N)=O)NC[C@@H](N)C(N)=O)nc1C(=O)N[C@H](C(=O)N[C@@H](C)[C@H](O)[C@@H](C)C(=O)N[C@@H](C(=O)NCCc1nc(-c2nc(C(=O)NCCC[S+](C)C)cs2)cs1)[C@@H](C)O)C(O[C@H]1O[C@H](CO)[C@H](O)[C@@H](O)[C@@H]1O[C@H]1O[C@H](CO)[C@@H](O)[C@H](OC(N)=O)[C@H]1O)c1cnc[nH]1 (some centres undefined) | 89.3% (inactive) | 
CCOC(=O)c1cncn1[C@H](C)c1ccccc1 |  | 7.43 µM (active)
CC(O)=C(C#N)C(=O)Nc1cc(Br)ccc1Br |  | 20.9 µM (active)
CCN(CC)C(=O)c1ccc(C2=CC3(CCNCC3)Oc3cccc(O)c32)cc1 | 112% (inactive) | 
CC(=O)N(C)c1cccc(-c2ccnc3c(C(=O)c4cccs4)cnn23)c1 | 119% (inactive) | 
c1ccc(CCCN2CCN(CCOC(c3ccccc3)c3ccccc3)CC2)cc1 |  | 20.9 µM (active)
CN(C)NC(=O)CCC(=O)O | 111% (inactive) | 
O=C(Oc1ccc([N+](=O)[O-])cc1)N1CCC(C(O)(c2ccc3c(c2)OCO3)c2ccc3c(c2)OCO3)CC1 | 123% (inactive) | 
CN(C)[C@@H]1C(=O)C(C(N)=O)=C(O)[C@@]2(O)C(=O)C3=C(O)c4c(O)cccc4[C@@](C)(O)[C@H]3[C@H](O)[C@@H]12 |  | 14.8 µM (active)
COc1cc([C@@H]2c3cc4c(cc3[C@@H](O)C3COC(=O)C32)OCO4)cc(OC)c1O (some centres undefined) |  | 0.0166 µM (active)
C#C[C@]1(O)C=C[C@@H]2[C@@H]3CCC4=CC(=O)CC[C@@H]4[C@H]3CC[C@@]21CC | 126% (inactive) | 
C[C@]12CC[C@H](O)CC1=CC[C@H]1[C@H]3CCC(=O)[C@@]3(C)CC[C@@H]12 | 106% (inactive) | 
O=C1C=CC[C@@H]2[C@H]3CCCN4CCC[C@@H](CN12)[C@@H]34 | 117% (inactive) | 
CC(=CCCC1=CCC(C2=CC(=O)OC2O)OC1O)CCC1=C(C)CCCC1(C)C (centres undefined) | 104% (inactive) | 
C[C@@H]1CC[C@@]2(OC1)O[C@H]1C[C@H]3[C@@H]4CC=C5C[C@@H](O[C@@H]6O[C@H](CO)[C@@H](O[C@@H]7O[C@@H](C)[C@H](O)[C@@H](O)[C@@H]7O)[C@H](O)[C@@H]6O[C@@H]6O[C@@H](C)[C@H](O)[C@@H](O)[C@@H]6O)CC[C@]5(C)[C@@H]4CC[C@]3(C)[C@@H]1[C@H]2C |  | 2.35 µM (active)
COc1ccc2c(c1)[C@]13CCCCC1C(C2)N(C)CC3 (some centres undefined) | 120% (inactive) | 
C[C@]12Cc3cn[nH]c3C[C@@H]1CC[C@@H]1[C@H]2CC[C@@]2(C)[C@H]1CC[C@]2(C)O |  | 3.32 µM (active)

— PubChem BioAssay (NCATS)
